Cdc42 wt: modulators (inhibitors or activators) of GTP binding to human Cdc42 wildtype; P60953; hit rate 0.2% among 190,000; GST-Cdc42 beads, Bodipy-GTP binding, flow cytometry; actives lie on both sides; percent activity (GTP binding), % at 10 µM;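 active = percent activity GTP binding at least 20 points away from the 100% baseline, either down as inhibitor or up as activator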;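 also: median bead fluorescence of bound Bodipy-FL-GTP at 100 nM; below 100% means less GTP binding so inhibitor and above means activator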
Target sequence (P60953 whole entry, looked up): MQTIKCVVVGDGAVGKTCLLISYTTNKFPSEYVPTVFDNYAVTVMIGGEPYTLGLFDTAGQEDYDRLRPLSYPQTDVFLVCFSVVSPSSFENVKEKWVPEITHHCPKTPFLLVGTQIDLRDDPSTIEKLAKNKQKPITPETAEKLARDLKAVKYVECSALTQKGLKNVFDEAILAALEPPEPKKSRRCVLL
HRas wt GTP: changes GTP binding to wildtype human HRas; GTP binding activity, % at 10 µM; hit rate 0.14% among 190,000; GST-Ras wt beads, Bodipy-FL-GTP binding, flow cytometry; actives lie on both sides; P01112; AID 759;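 active = GTP binding activity at least 20% away from the 100% baseline, either lowered as inhibitor or raised as activator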
Target sequence (P01112 whole entry, looked up): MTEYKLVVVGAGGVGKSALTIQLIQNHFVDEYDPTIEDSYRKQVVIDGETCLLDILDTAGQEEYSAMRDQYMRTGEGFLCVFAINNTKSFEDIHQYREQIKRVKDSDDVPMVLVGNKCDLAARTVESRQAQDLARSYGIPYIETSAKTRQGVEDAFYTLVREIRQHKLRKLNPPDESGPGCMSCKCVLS
Rab7 wt modul: modulators of GTP binding to dog Rab7 wildtype GTPase; GST-Rab7 beads, fluorescent GTP binding, flow cytometry; actives lie on both sides; untreated = 100%, excess cold GTP = 0%; GTP binding activity (percent of control), % at 10 µM; hit rate 0.055% among 190,000; AID 758;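 active = fluorescent GTP binding to Rab7 beads changed by at least 20 points from the 100% baseline, either direction, mostly lower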;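 also: median green fluorescence of bound Bodipy-FL-GTP per Rab7 bead population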
Rac1 mut GTP: human Rac1 activated mutant GTP binding change. P63000. hit rate 0.11% among 190,000. GST-Rac1 activated beads, fluorescent GTP binding, flow cytometry; actives lie on both sides; 100% means binding = to untreated wells. AID 764. percent activity (GTP binding), % at 10 µM;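 active = GTP binding at least 20 percentage points away from the 100% baseline, in either direction, so actives lie on both sides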
Rac1 wt GTP bind: modulators of human Rac1 wildtype GTP binding. P63000. GST-Rac1 beads, fluorescent GTP binding, flow cytometry; actives lie on both sides; 0 = cold GTP competed, 100 = untreated. GTP binding activity (% of control), % at 10 µM. hit rate 0.27% among 190,000. AID 757;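 active = GTP binding activity at least 20 points away from the 100% control level, either lower or higher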
Rab2A wt mod: changes GTP binding to wildtype dog Rab2A, up or down | GST-Rab2 wt beads, Bodipy-GTP binding, flow cytometry | hit rate 0.19% among 190,000 | P61105 | GTP binding activity, % at 10 µM;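 active = GTP binding activity at least 20 points away from 100%, either lowered or raised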
Numbers stand for hits; – = inactive; [ ] = dose if it differs, or a comment. A selection: hits, their analogues and other compounds. The true share with any hit is near 0.4%.

SMILES	Cdc42 wt	HRas wt GTP	Rab7 wt modul	Rac1 mut GTP	Rac1 wt GTP bind	Rab2A wt mod
Cc1nc2ncccn2c1-c1csc(Nc2ccccc2)n1	67.0	59.0	–	–	60.0	62.0
CCn1cc(C(=O)OCC(=O)c2cc(C)n(-c3ccccc3)c2C)c(=O)c2ccc(C)nc21	–	–	–	–	–	–
CCCCCC(=O)NCc1c(C(F)(F)F)nn(C)c1N1CCOCC1	–	–	–	–	–	–
O=c1c2ccccc2nc2c3ccccc3c(Cl)nn12	–	–	–	–	69	78
CC1=Nc2ccccc2N=C(NC(=O)c2ccccc2)C1c1ccccc1 (stereo unspecified)	–	–	–	–	–	–
C=CCn1c(-c2csc(-c3ccc(Cl)cc3)n2)n[nH]c1=S	–	–	–	–	120[activator]	–
COc1cccc(Oc2nnnn2-c2ccccc2)c1	–	–	–	–	–	–
CCn1cc(C(=O)OCC(=O)c2cc(C)n(-c3ccc(OC(F)F)cc3)c2C)c(=O)c2ccc(C)nc21	79	–	–	78	74	76
O=C(NC1CCCCC1)c1noc2c1CCCCC2	–	–	–	–	120.0[activator]	–
Cc1ccc(C)c(OCCn2cc(C(=O)O)c3ccccc32)c1	140.0[activator]	129.0[activator]	136.0[activator]	136.0[activator]	170.0[activator]	138.0[activator]
Cc1oc2c(O)c(O)ccc2c(=O)c1-c1cnn(-c2ccccc2)c1	–	–	–	–	–	–
COc1cc2c(cc1OC)-c1cc(NC3CCCCCC3)nc(=O)n1CC2	77	75	–	–	–	75
CSc1ccccc1NC(=O)CN1CC(C)OC(C)C1 (stereo unspecified)	–	–	–	–	–	–
O=c1[nH]c2sc3c(c2c2nncn12)CCCC3	79	78	–	–	76	77
CC1=Nn2c(nnc2-c2ccco2)SC1	–	–	–	–	–	–
CCCc1c(O)nc(SCCN(CC)CC)n(C(=O)c2ccccc2)c1=O	–	–	–	–	–	–
O=C(O)CCCN1C(=O)/C(=C\c2ccco2)SC1=S	–	–	–	–	–	–
CCN(CC)c1ccc2c(c1)oc(=O)c1c(Cl)cc(=O)oc12	–	–	–	78	–	–
CCC(C)c1ccc(NC(=O)C/C(C)=N/NC(=O)c2cnccn2)cc1 (stereo unspecified)	–	–	–	–	–	–
COc1ccc(/C=C2\SC(=S)NC2=O)cc1OS(=O)(=O)c1ccc(NC(C)=O)cc1	–	–	–	–	135.0[activator]	–
O=C(C#Cc1cccc([N+](=O)[O-])c1)c1ccccc1	78	–	–	78	–	–
Cc1ccc(/C=C2\SC(=S)N(C(Cc3ccccc3)C(=O)O)C2=O)cc1 (stereo unspecified)	–	–	–	–	–	79.0
CCOC(=O)C1(CCCc2ccccc2)CCN(Cc2cn(CC)nc2C)CC1	–	–	–	–	–	–
COc1cccc(NC(=O)NCCCN2CCN(c3ccc(F)cc3)CC2)c1	–	–	76	–	–	–
O=C(CSc1ccc2nnc(-c3ccncc3)n2n1)Nc1nccs1	79.0	–	–	–	71.0	–
SMILES	Cdc42 wt	HRas wt GTP	Rab7 wt modul	Rac1 mut GTP	Rac1 wt GTP bind	Rab2A wt mod
Cc1ccc(N2C(=O)c3ccc(C(=O)N4CCN(c5cccc(C)c5C)CC4)cc3C2=O)cc1	–	–	–	–	–	–
N#Cc1c(Nc2ccccc2)c(/C=N/NCCO)c[nH]c1=O	–	–	–	–	–	–
C(=N\N(Cc1ccccc1)c1ccccc1)/c1cccnc1	–	–	–	–	–	–
CCOC(=O)COc1ccc(Br)cc1/C=C/c1[nH]c(=O)[nH]c(=O)c1[N+](=O)[O-]	–	–	–	–	–	–
CC(c1nccs1)N(C)c1nc2nonc2nc1N(C)C (stereo unspecified)	–	–	–	–	–	–
O=C(O)C1=C[C@@H](c2ccccc2)C[C@@H](OCc2ccc(CO)cc2)O1	–	–	–	–	–	–
O=c1c2ccccc2nc2c3ccccc3cnn12	78	77	–	–	65	77
O=C(O)C1=C[C@H](c2ccc(Br)cc2)C[C@H](OCc2ccc(CO)cc2)O1	71.0	78.0	–	69.0	75.0	74.0
CCOc1cc(C2c3c(-c4ccccc4)n[nH]c3C(=O)N2c2ccc(C(=O)O)cc2)ccc1O (stereo unspecified)	79.0	–	–	74.0	59.0	79.0
CN(/N=C/c1ccco1)C1=NS(=O)(=O)c2ccccc21	71	76	–	–	64	73
O=C(O)COc1ccccc1/C=N/Nc1ccc(S(=O)(=O)Nc2ccc(Cl)cc2)cc1[N+](=O)[O-]	79.0	–	–	–	–	–
CC(=O)Nc1ccc(NC(=O)c2ccccc2C)cc1	–	–	–	–	–	–
CCOc1cccc(CN2CCN(CCc3ccccc3)C(CCO)C2)c1O (stereo unspecified)	–	–	–	–	–	–
O=C(c1cccc(S(=O)(=O)N2CCc3ccccc32)c1)N1CCN(c2ccccn2)CC1	–	–	–	–	–	–
CCN1CCCC1CN(Cc1cc2ccc(C)cc2[nH]c1=O)C(=S)Nc1ccc(F)cc1 (stereo unspecified)	–	–	–	–	–	–
CCOc1ccc(N2C(=O)CN(CC(=O)OC)C2=S)cc1	–	–	–	–	–	–
S=c1[nH]nc(-c2ccco2)n1-c1ccccc1Cl	79.0	–	–	79.0	77.0	–
C=CCc1c(NCCO)nc(C)[nH]c1=O	–	–	–	–	–	–
Cc1ccc(-c2nn(-c3ccccc3)cc2NC(=O)CCl)cc1	–	–	–	–	–	–
COc1cc(/C=N/NC(=O)c2cc3ccccc3cc2O)ccc1OCCN1CCCCC1	–	–	–	76.0	–	–
CCc1ccccc1NC(=O)C1CCN(C(=O)c2ccc([N+](=O)[O-])cc2)CC1	–	–	–	–	–	–
COc1cc2c(cc1OC)-c1cc(N3CCCCCC3)nc(=O)n1CC2	–	–	–	–	–	–
O=C(OCc1ccccc1)c1cccnc1Cl	–	–	–	–	–	–
Cc1ccc2c(c1)c1nnc(SCC(=O)Nc3ccccc3C(F)(F)F)nc1n2CC(=O)O	–	–	–	–	–	–
O=C(/C=C/c1cccc([N+](=O)[O-])c1)OCC(=O)c1ccccc1	–	–	–	–	–	–
O=c1[nH]c(Nc2ccc3c(c2)OCCO3)nnc1Cc1ccccc1	–	–	–	–	–	–
COc1ccc(C2NC(=S)NC3=C2CCc2cc(OC)ccc23)cc1 (stereo unspecified)	–	–	–	–	–	–
